Compound activity (PubChem BioAssay)
Menin-MLL TR inh: qHTS Assay for Inhibitors Targeting the Menin-MLL Interaction in MLL Related Leukemias: Competition With Texas Red Labeled MLL-derived Mutant Peptide. O00255. Menin + Texas Red MLL mutant peptide, fluorescence polarization. Potency, µM (titrated, usually from 61.6 µM), actives largely listed as inhibitors. actives 0.23% (n = 270,000). AID 1768, 2009; active = well fitted inhibition curve with a large enough effect in the polarisation, with a control signal flat, not every such curve was filed as active; inconclusive = small, poorly fitted or top-dose-only effect, or effect the other way, or a change in a side signal; inactive = no such curve, though single readings can be large or run the other way; the % refers to the polarisation
Menin-MLL FL inh: qHTS Assay for Inhibitors Targeting the Menin-MLL Interaction in MLL Related Leukemias: Competition With Fluorescein Labeled MLL-derived Peptide. Fluorescence polarization, fluorescein-MLL peptide displacement from menin. 290,000 tested, under 10 active. FP activity change, % at 61.4 µM; active = well fitted curve in the direction sought with a large enough effect in the polarisation, not every such curve was filed as active; inconclusive = small, poorly fitted or top-dose-only effect, or effect the other way, or a change in a side signal; inactive = no such curve, though single readings can be large or run the other way; the % refers to the polarisation
CXXC DNA block: qHTS Fluorescence Polarization Assay for Inhibitors of MLL CXXC domain - DNA interaction. Histone-lysine N-methyltransferase 2A (Homo sapiens), Q03164. MLL-CXXC / FITC-HOXA9 DNA fluorescence polarization. Potency, µM (titrated, usually from 115 µM), hits mostly inhibitors. actives 0.037% (n = 290,000). AID 2662, 2010; active = well fitted inhibition curve with a large enough effect in the polarisation, with a control signal flat, not every such curve was filed as active; inconclusive = small, poorly fitted or top-dose-only effect, or effect the other way, or a change in a side signal; inactive = no such curve, though single readings can be large or run the other way; the % refers to the polarisation
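Steps: dispense CXXC domain solution (7 uM) → pin compounds or unlabeled HOX-A9 DNA control → 5 min ambient → add FLSN-HOX-A9 solution (50 nM) → spin → 30 min ambient → fluorescence polarization. Tris pH 7.5/NaCl/DTT/BSA buffer.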
ClpP mod: qHTS Assay for Activators of ClpP. purified B. subtilis ClpP, FRET peptide cleavage, 20 min. AID 651965, 2013. actives 1.9% (n = 340,000). Potency, µM (titrated, usually from 57.5 µM); active = well fitted falling curve with a large enough effect; inconclusive = small, poorly fitted or top-dose-only effect; inactive = no such curve, though single readings can be large or run the other way; also: the source files actives as falling curves though it sought activators and does not explain the sign; nearly all actives have a fitted effect of over 65% in size
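Purified B. subtilis ClpP, 10 microg/mL final in Tris/HCl pH8 with KCl, BSA, glycerol and Tween-20, cleaved an Abz/nitrotyrosine-quenched decapeptide. Fluorescence (ex 320, em 430) was read at 0 and 20 min at room temperature. Delta was normalized to 5.8 microM ADEP and DMSO/no-enzyme controls.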
Epigenetic reg: Quantitative High-Throughput Screen for Regulators of Epigenetic Control; murine LDR cells, GFP reporter derepression, 30 h; Potency, µM (series often up to 53.9 µM), hits mostly activators; actives 0.2% (n = 280,000); AID 1865, 2009; active = well fitted activation curve with a large enough effect; inconclusive = small, poorly fitted or top-dose-only effect; also: nearly all actives have a fitted effect of over 60% in size
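Murine LDR cells bearing a silenced CMV-driven GFP reporter were exposed to compound for 30 h at 37 C. After PBS washes, GFP-positive cells (20-120 um objects) counted by laser-scanning microplate cytometry.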
PINK1 modulator: A Quantitative High throughput Screen to Identify Chemical Modulators of PINK1 Expression; PINK1 immunofluorescence, high-content cytometry, 24 h; Potency, µM (series often up to 76.6 µM), hits mostly activators; actives 0.2% (n = 410,000); AID 624263, 2012; active = well fitted activation curve with a large enough effect; inconclusive = small, poorly fitted or top-dose-only effect; cell line not stated here; also: nearly all actives have a fitted effect of over 65% in size
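Stable cell line, 250 cells/well, 12 h attachment; compounds pinned at 5 concentrations, 24 h; CCCP control. Fixed with nuclear dye, primary antibodies 12 h at 10 degrees C, secondary plus cell stain; laser-scanning cytometer read.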
A number is an active result; ! = a repeat was not active; [ ] = remark or other dose. A selection: hits, their analogues and other compounds. The true share with any hit is near 1.9%.

Results for c1ccc2c(c1)nnn2Cc1nnc2sc(-c3ccc4c(c3)OCCO4)nn12 ?
Menin-MLL TR inh: inactive; Menin-MLL FL inh: inactive; CXXC DNA block: inactive; ClpP mod: 31.6µM; Epigenetic reg: inactive; PINK1 modulator: inactive

Results for O=C(N/N=C/c1ccccn1)c1cc(-c2ccc3ccccc3c2)n[nH]1 ?
Menin-MLL TR inh: inactive; Menin-MLL FL inh: inactive; CXXC DNA block: inactive; ClpP mod: 22.4µM; Epigenetic reg: inactive; PINK1 modulator: inactive

What do the screens show for `COc1ccc2nc(COC(=O)c3ccco3)c(C(C)=O)[n+]([O-])c2c1`?
Menin-MLL TR inh: inactive; Menin-MLL FL inh: inactive; CXXC DNA block: inactive; ClpP mod: inactive; Epigenetic reg: inactive; PINK1 modulator: inactive

Results for COc1cccc(CNc2nc3nc(C)cc(C)n3n2)c1 ?
Menin-MLL TR inh: inactive; Menin-MLL FL inh: inactive; CXXC DNA block: inactive; ClpP mod: 20µM; Epigenetic reg: inactive; PINK1 modulator: inactive

How did COc1ccc(N2CCN(C(=O)CSc3c4c(nc5ccc(Cl)cc35)CCCC4)CC2)cc1 do in these assays?
ClpP mod: inactive; Epigenetic reg: inactive; PINK1 modulator: inactive

What do the screens show for `Cc1cnc(-n2ncc(C(=O)NCCN3CCOCC3)c2C2CC2)nc1-c1cccs1`?
PINK1 modulator: inactive

How did COC(=O)C[C@H]1C[C@H]2c3cc(NC(=O)Nc4ccc(C(F)(F)F)cc4)ccc3O[C@H]2[C@@H](CO)O1 do in these assays?
ClpP mod: inactive; PINK1 modulator: inactive

Results for CC(NC(=O)c1ccco1)c1nnc2n1CCN(Cc1ccc(Cl)cc1)CC2 (stereo unspecified) ?
PINK1 modulator: inactive

How did CCOc1ccccc1NC(=O)CCNC(=O)Cn1ccc2ccccc2c1=O do in these assays?
Menin-MLL TR inh: inactive; Menin-MLL FL inh: inactive; CXXC DNA block: inactive; PINK1 modulator: inactive

Results for O=C(Cn1cc(C(=O)c2cccs2)c2ccccc21)NC1CCCCC1 ?
Menin-MLL TR inh: inactive; Menin-MLL FL inh: inactive; CXXC DNA block: inactive; ClpP mod: inactive; Epigenetic reg: inactive; PINK1 modulator: inactive

How did Cc1cc(OCC(=O)N2CCOCC2)cc2oc(=O)c3ccccc3c12 do in these assays?
Menin-MLL TR inh: inactive; Menin-MLL FL inh: inactive; CXXC DNA block: inactive; ClpP mod: 7.08µM; Epigenetic reg: inactive; PINK1 modulator: inactive

How did Oc1cc(-c2nc3ccccc3s2)cc2c1OCCN(Cc1cccn1-c1ccc(Cl)cn1)C2 do in these assays?
PINK1 modulator: inactive

What do the screens show for `O=S(c1ccccc1)C(c1ccccc1)c1ccccc1` (stereo unspecified)?
ClpP mod: 16µM; PINK1 modulator: inactive

What do the screens show for `Cc1cnc2ccccc2c1C`?
ClpP mod: inactive

How did Cc1cccc(CNC(=O)c2c3n(c(C)cc2=O)-c2ccccc2SC(c2ccsc2)C3)n1 (stereo unspecified) do in these assays?
PINK1 modulator: inactive

Results for C=C(C(C)=O)C(O)c1ccc2ccccc2c1 (stereo unspecified) ?
Menin-MLL TR inh: inactive; Menin-MLL FL inh: inactive; Epigenetic reg: inactive

What do the screens show for `O=C(NC(=S)NCc1ccccc1)C1CCCCC1`?
Menin-MLL TR inh: inactive; Menin-MLL FL inh: inactive; CXXC DNA block: inactive; ClpP mod: 12.6µM; Epigenetic reg: inactive; PINK1 modulator: inactive

Results for c1ccc(Nc2ccc3c4c(cccc24)CC3)cc1 ?
Menin-MLL TR inh: inconclusive; Menin-MLL FL inh: inconclusive; CXXC DNA block: inactive; ClpP mod: 11µM; Epigenetic reg: inactive; PINK1 modulator: inactive

What do the screens show for `CC1CCN(C(=O)CSc2nc(N)c3c4c(sc3n2)CN(C)CC4)CC1`?
Menin-MLL TR inh: inactive; Menin-MLL FL inh: inactive; CXXC DNA block: inactive; ClpP mod: 28µM; Epigenetic reg: inactive; PINK1 modulator: inactive

Results for COc1ccc(CNCC(=O)Nc2cccc(S(N)(=O)=O)c2)cc1 ?
Menin-MLL TR inh: inactive; Menin-MLL FL inh: inactive; CXXC DNA block: inactive; ClpP mod: 35µM; Epigenetic reg: inactive[10.1 µM]; PINK1 modulator: inactive

Results for CCCCCC(CC)COC(=O)CC(C(=O)OCC(CC)CCCC)S(=O)(=O)O (stereo unspecified) ?
Menin-MLL TR inh: inactive; Menin-MLL FL inh: inactive

How did O=C(OCc1nnc(-c2ccccc2)o1)c1cn(-c2ccccc2)nc1-c1ccccc1 do in these assays?
Menin-MLL TR inh: inactive; Menin-MLL FL inh: inactive; CXXC DNA block: inactive; ClpP mod: 10µM; Epigenetic reg: inactive; PINK1 modulator: inactive

Results for O=C(NC[C@@H]1CCCN2CCCC[C@H]12)c1cnn(-c2nccc(-c3ccco3)n2)c1C1CC1 ?
PINK1 modulator: inactive

Results for Cc1onc(-c2c(F)cccc2Cl)c1C(=O)NC1C(=O)N2C1SC(C)(C)C2C(=O)O (stereo unspecified) ?
Menin-MLL TR inh: inactive; Menin-MLL FL inh: inactive; CXXC DNA block: inactive

What do the screens show for `CCC(C)NC(=O)CSC1=Nc2ccccc2C2=NC(CC(=O)NCc3ccc(F)cc3)C(=O)N12` (stereo unspecified)?
Menin-MLL TR inh: inactive; Menin-MLL FL inh: inactive; CXXC DNA block: inactive; ClpP mod: 31.6µM; Epigenetic reg: inactive; PINK1 modulator: inactive

What do the screens show for `CCOc1cc(S(=O)(=O)NCc2ccccc2)c(OCC)cc1-n1cnnn1`?
ClpP mod: 32µM; PINK1 modulator: inactive

Results for Cc1ccc2oc(-c3ccc(C)c(NC(=S)NC(=O)c4cccs4)c3)nc2c1 ?
Menin-MLL TR inh: inconclusive; Menin-MLL FL inh: inactive; CXXC DNA block: inactive; ClpP mod: inactive; Epigenetic reg: inactive; PINK1 modulator: inactive

Results for Cc1ccc(-c2cc(C(=O)O)c3sc(N4CCCCC4)nc3n2)cc1 ?
Menin-MLL TR inh: inactive; Menin-MLL FL inh: inactive; CXXC DNA block: inactive; ClpP mod: inconclusive; Epigenetic reg: inactive; PINK1 modulator: inactive

How did Cc1ccc(C)c(S(=O)(=O)Nc2ccccc2C(=O)Nc2cc(C)on2)c1 do in these assays?
Menin-MLL TR inh: inactive; Menin-MLL FL inh: inactive; CXXC DNA block: inactive; ClpP mod: 16µM; Epigenetic reg: inactive; PINK1 modulator: inactive

How did N#C/C(=C/c1ccc(N2CCOCC2)o1)c1ccc(Br)cc1 do in these assays?
Menin-MLL TR inh: inconclusive; Menin-MLL FL inh: inconclusive; CXXC DNA block: inconclusive; ClpP mod: inactive; Epigenetic reg: 4µM; PINK1 modulator: inconclusive

How did O=S(=O)(c1ccccc1)c1nc(-c2ccco2)oc1NCCCN1CCOCC1 do in these assays?
Menin-MLL TR inh: inconclusive; Menin-MLL FL inh: inactive; CXXC DNA block: inactive; ClpP mod: inactive; Epigenetic reg: inactive; PINK1 modulator: inactive
